The list is not random: actives were taken first. Their share in the collection is about 27%.
CYP2C9 inh: blockers of cytochrome P450 2C9 activity – biochemical, luminescence, ADME assay, primary screen; CYP2C9 Supersomes, luciferin-H conversion; inhibition, % at 5 µM; 96,000 tested, 20% active;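 active means blocking of liver enzyme CYP2C9 beyond about 50% at 5 µM, limit read from the data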
CYP2C19 activ: human CYP2C19 activators, primary screen, biochemical, luminescence. Cytochrome P450 2C19 (Homo sapiens), P33261. 96,000 tested, under 10 active. AID 1025, 2008. activation factor at 5 µM. recombinant CYP2C19, luciferin-H EGE luminescence; hits give high values; 0 = fully inhibited enzyme, 1 = untreated enzyme;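 active means activation factor of at least 2 at 5 µM in the primary screen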;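 further: 0 = wells with 2.5 mM tranylcypromine and 1 = vehicle-only wells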
Target sequence (P33261 whole entry, looked up): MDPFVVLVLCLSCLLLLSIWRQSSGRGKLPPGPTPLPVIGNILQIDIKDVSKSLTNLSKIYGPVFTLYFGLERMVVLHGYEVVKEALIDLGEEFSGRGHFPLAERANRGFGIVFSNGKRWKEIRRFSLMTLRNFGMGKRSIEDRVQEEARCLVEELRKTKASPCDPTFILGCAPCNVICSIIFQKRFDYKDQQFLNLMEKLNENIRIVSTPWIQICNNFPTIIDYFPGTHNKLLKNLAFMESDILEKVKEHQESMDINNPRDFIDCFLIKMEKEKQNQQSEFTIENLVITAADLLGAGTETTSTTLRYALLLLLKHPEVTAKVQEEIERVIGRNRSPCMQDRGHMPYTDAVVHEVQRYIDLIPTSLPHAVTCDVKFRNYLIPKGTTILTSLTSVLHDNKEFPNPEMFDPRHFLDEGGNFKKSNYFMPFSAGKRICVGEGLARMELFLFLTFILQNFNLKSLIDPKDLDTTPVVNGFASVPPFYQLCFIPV
CYP2C19 inh: blockers of cytochrome P450 2C19 activity – biochemical, luminescence, ADME assay, primary screen | CYP2C19 Supersomes, luciferin-H EGE luminescence, 30 min | inhibition, % at 5 µM | 96,000 tested, 21% active;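 active means CYP2C19 inhibition above a set limit at 5 µM in the primary screen, cut at about 50% in these data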;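 further: plate controls were negative control wells for no effect and 2.5 mM tranylcypromine positive control for full effect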
Cav3 T inh: Cav3.2 calcium influx blockers – cell-based, Fluo-4 calcium fluorescence, FDSS, MLSMR library, primary screen | Voltage-dependent T-type calcium channel subunit alpha-1H (Homo sapiens), O95180 | Cav3.2-expressing cells; hits give low values | B-score at 10 µM | 100,000 tested, 4% active | AID 449739, 2010;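 active means single-dose well whose peak fluorescence ratio is a statistical outlier from its plate by either plate-standardised score or position-corrected B-score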
PTK2B oligo ant: antagonists of Pyk2 self-association, primary screen, Q293 cells, FERM NanoBiT luminescence, HTS; z-score (the deposit names both 25 µM and 10 µM); Protein-tyrosine kinase 2-beta (Homo sapiens), Q14289; 99,000 tested, 0.83% active; hits give low values;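 active means Z-score of -3 or lower, scaled per plate to the spread of control and sample wells; inactive means z-score above -3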;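 further: negative z-score means lost luminescence so less FERM oligomerization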
CYP2C9 act: human CYP2C9 activators, primary screen, biochemical, luminescence. 96,000 tested, 1.4% active. recombinant CYP2C9, luciferin-H conversion; hits give high values; factor 1 = untreated enzyme, 0 = blocked. Cytochrome P450 2C9 (Homo sapiens), P11712. activation factor at 5 µM. AID 1024, 2008;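 active means activation factor of 2 or more for CYP2C9 at a 5 µM dose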;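 further: 0 = sulfaphenazole-blocked wells and 1 = vehicle-only wells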
The depositor's hits bear a star; x = not tested or not shown.

SMILES	CYP2C9 inh	CYP2C19 activ	CYP2C19 inh	Cav3 T inh	PTK2B oligo ant	CYP2C9 act
COc1ccc(N(CC(=O)N2c3ccccc3CC2C)S(=O)(=O)c2c(C)noc2C)cc1 (centres undefined)	92*	0.1	88*	-4.5	-1.7	0.1
CCOc1ccc2cc(C#N)c(SCC(=O)N3CCC(C)CC3)nc2c1	63*	0.8	22	0.43	-0.84	0.4
CC(=O)NC1C(=O)Nc2c1cccc2C(F)(F)F (centres undefined)	-12	1	3	0.63	1.1	1.1
CCOc1ccccc1CN1CCN(S(=O)(=O)CC)CC1	9	0.6	38	0.7	-0.22	0.9
COCCn1c(SCc2c(F)cccc2Cl)nc2c1c(=O)[nH]c(=O)n2C	23	0.5	46	0.28	-0.52	0.8
Cc1ccc(CCNC(=O)Cn2cccc2)cc1	22	0.2	76*	0.082	0.36	0.8
Cc1ccc(-c2ccc(SCC(=O)Nc3nonc3C)nn2)cc1	86*	0.7	28	1.1	0.36	0.1
C=CCNC(=O)c1onc(CSc2cccc3ccccc23)c1C(=O)O	94*	0.4	59*	-1.3	x	0.1
O=C(NCCN1C(=O)C2C3C=CC(C3)C2C1=O)Nc1ccccc1O (centres undefined)	17	0.2	77*	-0.19	x	0.8
CCOc1cccc2sc(=NC(=O)c3ccc(S(=O)(=O)N4CCOCC4)cc3)n(C)c12	56*	0.7	32	-1.1	-0.17	0.4
CCCCC1=CC2=CC(=O)C(C)(OC(=O)CC)C(=O)C2=CN1Cc1ccc2c(c1)OCO2 (centres undefined)	x	x	x	-0.031	x	x
O=C(NCCSc1c[nH]c2ccccc12)C1CC1	25	0.8	16	0.049	x	0.7
CCCCC(=O)NC(Nc1cc(C)ccn1)(C(=O)OCC)C(F)(F)F (centres undefined)	-11	0.3	72*	-0.79	-1.1	1.1
CCc1ccc(C(C)NC(=O)Cn2cnc3c(=O)n(C)c(=O)n(C)c32)cc1 (centres undefined)	x	x	x	0.62	0.81	x
COc1c2ccoc2nc2c(OC)c(O)ccc12	x	x	x	2.5	x	x
CN(C)c1nc(N2CCN(c3ccccc3)CC2)c(C#N)c(=O)o1	-94	0	97*	0.77	-0.04	1.9
Nc1nnnn1/N=C/c1cccc(OCc2ccccc2Cl)c1	x	x	x	-0.45	0.82	x
CCc1nnc(NC(=O)CSc2nnc(Cc3ccccc3)n2Cc2ccccc2)s1	43	0.7	28	-1.9	-0.75	0.6
CCc1ccc2c(COC(=O)c3n[nH]c4ccccc34)cc(=O)oc2c1	81*	0.4	58*	-0.019	-0.77	0.2
CCOC(=O)COc1ccc(/C=C2/SC(=Nc3ccccc3)N(Cc3cccnc3)C2=O)cc1OC	75*	0.4	55*	-1.2	0.56	0.2
CC(C(=O)NCc1cccs1)N1C(=O)c2ccccc2C1=O (centres undefined)	24	0.8	24	0.33	-0.41	0.8
CCn1cc(C(=O)N2CCCC2)c(=O)c2cc(S(=O)(=O)N3CCOCC3)ccc21	4	1.1	-11	0.26	0.07	1
CC(C)n1c(SCc2ccc(Cl)cc2)nc2c1c(=O)[nH]c(=O)n2C	50	0.5	50*	-0.16	-1.3	0.5
CCOc1ccccc1NC(=O)N1CCCC(c2nc3c(nnn3Cc3ccc(C)cc3)c(=O)[nH]2)C1 (centres undefined)	6	0.9	14	-1.2	-1.1	0.9
Cc1nc2ccccc2nc1OCC(=O)NCc1ccc2c(c1)OCO2	11	0.5	51*	-0.12	0.24	0.9
SMILES	CYP2C9 inh	CYP2C19 activ	CYP2C19 inh	Cav3 T inh	PTK2B oligo ant	CYP2C9 act
O=C1Nc2ccccc2C(O)(C(=O)NCc2ccc3c(c2)OCO3)N1c1ccc(Cl)c(Cl)c1 (centres undefined)	5	1	-3	-0.044	-0.15	0.9
C=CCn1c(-c2csc3ccccc23)n[nH]c1=S	78*	0.1	93*	-2.8	1.1	0.2
CC(C)C[C@H](N)c1cn([C@@H](Cc2ccc(O)cc2)C(=O)N2CCNCC2)nn1	x	x	x	0.63	x	x
COc1ccc(C)cc1S(=O)(=O)N1CCCCC1	x	x	x	0.77	0.05	x
N#CCCn1nc(Cc2cccc3ccccc23)c(C#N)c1N	x	x	x	0.27	x	x
CCOc1ccc(S(=O)(=O)Nc2ccc(S(=O)(=O)N3CCCC3)cc2)cc1	94*	0.2	85*	x	-1.9	0.1

From PubChem
